# Compound activity: PubChem BioAssay, The Scripps Research Institute Molecular Screening Center
# FBW7 activator – human FBW7 E3 ligase activation, primary screen; Q969H0; AlphaScreen FBW7–phospho-cyclin E peptide binding, activator screen; normalized activity (activation), % at 26.1 µM; 650,000 tested, 0.13% active; in the data active = normalized activity above about 1.9%;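 also: purified mutant Fbw7 with reduced substrate affinity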
# MITF primary – inhibitors of human MITF | 650,000 tested, 0.91% active | inhibition, % at 2.6 µM | O75030 | AlphaScreen MITF homodimerization, bead proximity signal; in the data active = inhibition above about 50%
# TEAD-YAP block – TEAD-YAP interaction inhibition. 640,000 tested, 1.4% active. inhibition, % at 9.12 µM. HEK-TIYL cells, TEAD-Gal4/YAP UAS-luciferase luminescence. AID 1259422; in the data active = inhibition above about 32%
# GPR151 activ – activates the human receptor GPR151 | AID 1508602 | Q8TDV0 | 650,000 tested, 1% active | activation, % at 11.2 µM | PathHunter beta-arrestin GPR151 cells, luminescence; in the data active = activation above about 4.9%
# Target sequence (Q8TDV0 whole entry, looked up): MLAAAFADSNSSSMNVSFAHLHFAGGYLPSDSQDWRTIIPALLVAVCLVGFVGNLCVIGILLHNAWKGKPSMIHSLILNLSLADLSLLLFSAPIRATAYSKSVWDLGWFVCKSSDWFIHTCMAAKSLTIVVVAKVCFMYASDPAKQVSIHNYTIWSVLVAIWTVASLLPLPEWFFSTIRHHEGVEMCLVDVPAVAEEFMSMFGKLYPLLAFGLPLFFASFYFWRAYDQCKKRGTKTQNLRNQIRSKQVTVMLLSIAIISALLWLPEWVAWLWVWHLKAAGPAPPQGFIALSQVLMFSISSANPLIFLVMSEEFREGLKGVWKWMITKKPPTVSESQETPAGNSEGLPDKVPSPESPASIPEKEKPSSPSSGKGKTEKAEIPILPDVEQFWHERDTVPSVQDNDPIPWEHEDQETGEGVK
# Numbers stand for hits; i = inactive. Only some compounds are listed: those with a hit (about 3.4% of all), similar ones and a draw of the others.
SMILES,FBW7 activator,MITF primary,TEAD-YAP block,GPR151 activ
COc1cc(C(=O)N/N=C/c2ccc(O)cc2)cc(OC)c1OC,i,i,57,i
Cc1ccc(-c2cnn3c(NCc4cccs4)ccnc23)cc1,i,i,i,i
Cc1cc(NC(=O)CN2CCN(c3cccc(Cl)c3)CC2)no1,i,i,i,i
CC(=O)N1CCc2c(sc(NC(=O)CCc3ccccc3)c2C(N)=O)C1,i,i,51,i
CC(C)N(CCNc1nc(Nc2ccc3ncccc3c2)nc2c1ncn2-c1ccsc1)C(C)C,i,i,44,i
CCc1cc2c(cc3c(=O)n(CC(=O)NCC4CCCO4)nc(CC)n32)s1 (stereo not drawn),i,i,i,i
Cc1cc(/C=C(\C#N)C(=O)O)c(C)n1CC(C)C,i,i,i,i
Cc1sc2nc(SCC(N)=O)[nH]c(=O)c2c1C,i,i,i,i
CCOC(=O)C1=C(C)N=C2SCCC(=O)N2C1c1ccc(OC)c(OC)c1 (stereo not drawn),i,i,i,i
c1ccc(Nc2c3c(nc4nncn24)CCC3)cc1,i,i,i,i
CCCCC(=O)Nc1sc2c(c1C#N)CCN(C(C)=O)C2,i,i,43,i
O=C(CN1C(=O)S/C(=C\c2ccccc2)C1=O)Nc1cccnc1,i,i,i,i
CC1CN(c2ccc(Cl)cc2[N+](=O)[O-])CCN1S(=O)(=O)c1ccccc1 (stereo not drawn),i,i,i,i
FC(F)(F)c1cccc(CNc2ccnc(NCCN3CCOCC3)n2)c1,i,i,i,i
CC1CCCC(NC(=O)CCNS(=O)(=O)c2ccc3c(c2)oc(=O)n3C)C1C (stereo not drawn),i,i,i,i
CC(C)c1ccc(C(=O)Nc2ccccc2C(N)=O)cc1,i,i,32.6,i
CNC(=O)c1ccccc1Nc1cc(NC(=O)Cc2ccccc2OC)ncc1C(F)(F)F,i,i,82.6,i
Cc1cc(C)n2nc(C(=O)N/N=C/c3cc(Cl)ccc3O)nc2n1,i,55.9,i,i
Cc1ccc(Cl)cc1-n1c(SCC(=O)NCC2CCCO2)nc2n[nH]c(C)c2c1=N (stereo not drawn),i,i,i,i
CCS(=O)(=O)N1CCN(Cc2nc(-c3ccc(Cl)cc3)cs2)CC1,i,i,33,i
CC(=O)Nc1ccc(Nc2nc(Nc3ccc4ncccc4c3)nc3c2ncn3-c2ccccc2)cc1,i,i,40.2,i
CCN1/C(=C/c2ccc3cc(C)ccc3[n+]2CC)Sc2c(C)cc(C)cc21,i,i,72.5,i
Cc1ccc(OCCN2CCNCC2)c(Br)c1,i,i,i,i
O=C(Oc1cccc(NC(=O)c2ccccc2Cl)c1)c1cccc(S(=O)(=O)N2CCCCC2)c1,i,i,54,i
CC(=O)Nc1ccc(OCC(=O)Nc2cccc(Oc3ccccc3)c2)cc1,i,i,36,i
SMILES,FBW7 activator,MITF primary,TEAD-YAP block,GPR151 activ
O=C(CCl)NC1(C(F)(F)F)Oc2ccccc2O1,i,i,i,i
O=C(Cn1ncc2ccccc21)NCc1cccc(Br)c1,i,i,i,i
COc1cc(/C=C(\C(=O)c2ccc(C)cc2)c2nc3ccccc3o2)cc(OC)c1OC,i,i,68.9,i
CCOc1ccccc1/C=N\NC(=O)CCn1cnc2ccccc21,i,i,i,i
N#Cc1ccccc1OCC(=O)OCC(=O)Nc1ccccc1C(F)(F)F,i,i,i,i
Cc1ccc(C(=O)Nc2ccccc2C(=O)Nc2ccc([N+](=O)[O-])cc2)cc1,i,i,i,i
C/C=C/C(=O)N1c2ccc(OC)cc2C(C)=CC1(C)C,i,i,i,i
COc1cc(C(=O)N/N=C/c2cccc(Br)c2)cc(OC)c1OC,i,i,60,i
O=C(Cc1ccc(F)cc1)Nc1c2c(nn1-c1ccccc1)CS(=O)C2 (stereo not drawn),i,i,i,i
Cc1ncc(CO)c(/C=N/Nc2ccc3ccccc3n2)c1O,i,i,51.9,i
COc1ccc(C(=O)n2nc(N)c3cc4ccc(C)cc4nc32)cc1OC,i,i,i,i
O=C(CSc1n[nH]c(/C=C/c2ccc(F)cc2)n1)Nc1cc(C(=O)O)cc([N+](=O)[O-])c1,i,i,68.9,i
CCOC(=O)C1=C(c2ccccc2)N=c2s/c(=C\c3ccccc3OC)c(=O)n2C1c1c(OC)ccc2ccccc12 (stereo not drawn),i,i,i,i
CC(C)(C)c1ccc(-c2nc(-c3c(F)cccc3F)no2)cc1,i,i,68,i
O=C(Nc1nc(CC(=O)N2CCN(c3ccc(F)cc3)CC2)cs1)NC1CCCC1,i,i,i,i
CCC(C)Nc1nc(-c2c[nH]c3ccccc23)cs1 (stereo not drawn),3.9,i,i,i
CCOc1ccc(S(=O)(=O)NCc2ccncc2)cc1C,i,i,55,i
CCOc1ccc(-c2c3cc(O)c(=O)cc-3oc3cc(O)c(O)cc23)cc1,i,110.8,i,i
NC(=O)c1ccccc1Nc1cc(NC(=O)Cc2ccc3c(c2)OCO3)ncc1Cl,i,i,70.4,i
O=C(Nc1nccs1)c1cc(Br)c(Br)s1,i,i,i,i
O=C1CCCN1CCCNc1nc(NCCO)c2ncn(C3CCCCC3)c2n1,1.9,i,i,i
CCOC(=O)c1ccc(CN(Cc2ccc(C)cc2)S(=O)(=O)c2ccc(F)c(C(=O)Nc3ccc(Cl)cc3F)c2)cc1,i,i,i,i
CCN(CC)C(=O)C1CCCN(c2nc(NCc3nc4ccccc4[nH]3)c3ncn(-c4ccccc4)c3n2)C1 (stereo not drawn),i,i,72,i
COC(=O)COc1ccc(-c2nc3ccccc3s2)cc1OC,i,i,i,i
COc1cc(OC)cc(-c2nc(SCc3ccccc3)n[nH]2)c1,i,i,i,i
SMILES,FBW7 activator,MITF primary,TEAD-YAP block,GPR151 activ
CC(=O)C1=C(c2ccc(C3CCCCC3)cc2)N(C(C)=O)n2c(C)nnc2S1,i,i,40.8,i
COc1cc(CNc2ccc(N(C)C)cc2)ccc1OCC(=O)NC(C)(C)C,i,i,36.8,i
c1cnc(Nc2nccc(Nc3ccc(N4CCOCC4)cc3)n2)cn1,i,i,i,i
Cc1ccccc1CN1CCN(Cc2cccc3ccccc23)CC1,i,79.2,i,i
CCc1ccc(C(=O)Nc2ccc(I)cn2)cc1,i,i,i,i
COc1ccc(-n2c(SCC(=O)Nc3ccccc3OC)nc3ccsc3c2=O)cc1,i,i,i,i
COC(=O)c1cc(Nc2cc(OC)cc(OC)c2)c2cc(C)ccc2n1,i,i,41,i
CCOC(=O)c1c(N)sc(C(=O)Nc2cccc(OC)c2)c1C,i,i,51.6,i
COc1ccc(C2CC(c3cccs3)=NN2C(=O)CSc2nnc(CNC(=O)c3ccccc3OC)n2-c2cccc(Cl)c2)cc1 (stereo not drawn),i,i,i,i
CC(C)Oc1ccc(Br)cc1C(=O)N/N=C/c1ccco1,i,i,38.5,i
O=C(CSc1nnc(NC(=O)c2cc3ccccc3oc2=O)s1)c1ccccc1,i,i,i,i
